Assay outcomes: PubChem, several laboratories
This is a sample that favours compounds with a hit; in the whole collection about 1.4% have one here.
CRFR2-BP ag: CRF-BP/CRF-R2 complex agonism | HEK293 CRF-R2/CRF-BP, calcium dye fluorescence (FLIPR); percent of saturating CRF peptide response | activation, % at 13.2 µM | 350,000 tested, 0.46% active;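 active means activation of at least 50%, plus an integration ratio under a set limit after plate pattern correction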;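 further: plate controls were neutral control wells without compound for no effect and CRF at EC100 for full effect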
IDE cell activ: boosts human insulin-degrading enzyme activity in HEK cells; P14735; FAbeta-B cleavage, fluorescence polarization; 0% vehicle, 100% cell-free pure enzyme wells; activation, % at 5.96 µM; 340,000 tested, 0.073% active;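 active means activation above the mean of all tested compounds plus 3 SD, set per screening campaign, cut at about 17% in these data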
TPT1 inhibitor: blocks Candida albicans tRNA 2'-phosphotransferase; recombinant caTPT1, FP RNA substrate dephosphorylation; 300,000 tested, 0.81% active; inhibition, % at 5 µM;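 active means inhibition above the mean of all tested compounds plus 3 SD, set per screening campaign, cut at about 24% in these data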;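 further: plate controls were DMSO alone for no effect and ferristatin control at 100 nM for full effect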
HNF4A DNA FP: change in binding of human HNF4 alpha to DNA | HNF4a-FITC DNA binding, fluorescence polarization, 1 h | activity change, % at 10 µM | 360,000 tested, 0.3% active | P41235; in the data active means activity change above about 30%, passing the limit was not always enough
Target sequence (P41235 whole entry, looked up): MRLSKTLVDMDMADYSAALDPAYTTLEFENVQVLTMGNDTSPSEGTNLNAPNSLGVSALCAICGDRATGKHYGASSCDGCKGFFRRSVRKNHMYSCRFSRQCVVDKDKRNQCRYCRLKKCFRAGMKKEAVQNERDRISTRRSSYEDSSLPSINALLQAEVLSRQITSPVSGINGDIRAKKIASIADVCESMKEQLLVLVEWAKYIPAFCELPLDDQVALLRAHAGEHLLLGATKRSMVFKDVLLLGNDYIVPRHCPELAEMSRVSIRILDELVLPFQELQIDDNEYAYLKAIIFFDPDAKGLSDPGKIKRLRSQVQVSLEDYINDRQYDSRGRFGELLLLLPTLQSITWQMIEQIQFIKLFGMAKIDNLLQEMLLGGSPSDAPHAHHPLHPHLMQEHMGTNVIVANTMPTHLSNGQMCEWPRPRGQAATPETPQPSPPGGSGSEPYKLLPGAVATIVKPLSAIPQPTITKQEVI
IDE inh: inhibits human insulin-degrading enzyme in HEK cells; P14735; FAbetaB cleavage, fluorescence polarization; inhibition, % at 5.59 µM; 320,000 tested, 0.41% active; AID 434962;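 active means percent inhibition above the average of all tested compounds plus 3 SD, set per screening campaign, cut at about 16% in these data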;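 further: IDE supplied by intact live HEK cells; FP after avidin binding of uncleaved biotin substrate so inhibition keeps polarization high; 0% = DMSO wells and 100% = 60 µM reference IDE inhibitor Ii1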
caTPT1 confirm: confirmation of Candida albicans TPT1 inhibitors; shares compounds with TPT1 inhibitor; 2,400 tested, 74% active; AID 2149; recombinant caTPT1, fluorescence polarization, RNase T1 coupled; inhibition, % at 5 µM;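 active means inhibition above the primary screen limit, the mean inhibition of all tested compounds plus 3 SD, cut at about 25% in these data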
RNase T1 counter: RNase T1 inhibition in TPT1 counter-screen. shares compounds with TPT1 inhibitor. 2,400 tested, 83% active. inhibition, % at 5 µM. RNase T1 cleavage, fluorescence polarization, 1536-well;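 active means inhibition above the solvent-only control well mean plus 3 SD, limit set per screening run, cut at about 23% in these data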;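 further: plate controls were DMSO wells with enzyme for no effect and wells without RNase T1 for full effect; inhibitors block cleavage so intact labeled substrate keeps polarization high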
Target sequence (P00651 whole entry, looked up): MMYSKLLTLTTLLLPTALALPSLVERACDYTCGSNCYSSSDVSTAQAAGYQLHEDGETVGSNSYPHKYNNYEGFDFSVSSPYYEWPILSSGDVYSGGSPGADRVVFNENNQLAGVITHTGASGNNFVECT
Numbers without * were called inactive.

Screening COc1ccc(CCCC(=O)NCC(=O)N/N=C/c2cc(Cl)ccc2OC)cc1 returned CRFR2-BP ag 0, IDE cell activ 2 and HNF4A DNA FP -1.
Screening CCOc1ccccc1C1NC(=O)c2ccccc2N1 (configuration not stated) returned CRFR2-BP ag -3, IDE cell activ 3 and HNF4A DNA FP -1.
Screening NC(=O)c1c(NC(=O)c2ccccc2)sc2c1CCN(Cc1ccccc1)C2 returned CRFR2-BP ag 178*, IDE cell activ -26, TPT1 inhibitor 71*, HNF4A DNA FP 66, IDE inh 6, caTPT1 confirm 56* and RNase T1 counter 66*.
`COC(=O)c1ccc(NC(=O)Cc2ccccc2)cc1` gave CRFR2-BP ag 1, IDE cell activ -2, TPT1 inhibitor -4, HNF4A DNA FP 0 and IDE inh 2.
Screening CCCC(=O)N1CCCC1(C)C(=O)NCc1ccc(SC)cc1 (configuration not stated) returned HNF4A DNA FP 5.
`O=C(CSc1nnc(-c2cccnc2)n1Cc1ccco1)c1ccc2ccccc2c1` gave CRFR2-BP ag -2, IDE cell activ -4, TPT1 inhibitor 9, HNF4A DNA FP 4 and IDE inh 10.
`COc1ccc2cc(C(c3nnnn3Cc3ccccc3)N3CCCCCC3)c(=O)[nH]c2c1` (configuration not stated) gave CRFR2-BP ag 1, IDE cell activ -4, TPT1 inhibitor 4, HNF4A DNA FP -3 and IDE inh 5.
For O=C(CNC(=O)c1ccc(S(=O)(=O)N2CCCC2)cc1)N/N=C/c1ccc(Cl)cc1 the results were CRFR2-BP ag 2, IDE cell activ -4, TPT1 inhibitor -2, HNF4A DNA FP 2 and IDE inh 7.
For CCCOc1ccc(-c2c(C(=O)N/N=C(\C)c3cccnc3)nnn2-c2nonc2N)cc1 the results were CRFR2-BP ag 2, IDE cell activ 5, TPT1 inhibitor 2, HNF4A DNA FP -1 and IDE inh 2.
`O=C(Cn1ncc2c3ccccc3n(Cc3cccc(Cl)c3)c2c1=O)NCC1CCCO1` (configuration not stated) gave CRFR2-BP ag 1, IDE cell activ 1, TPT1 inhibitor 29*, HNF4A DNA FP 24, IDE inh 5, caTPT1 confirm 98* and RNase T1 counter 94*.
For Cc1ccccc1Nc1cccc2nonc12 the results were CRFR2-BP ag 14, IDE cell activ 0, TPT1 inhibitor 37*, HNF4A DNA FP 10, IDE inh 1, caTPT1 confirm 42* and RNase T1 counter 54*.
For Cn1cc(/C=C/C(=O)c2ccccc2)c2ccccc21 the results were CRFR2-BP ag 1, IDE cell activ -2, TPT1 inhibitor 34*, HNF4A DNA FP 16, IDE inh -2, caTPT1 confirm 38* and RNase T1 counter 45*.
COc1ccc(OC)c(-c2nn(-c3ccccc3)cc2C(=O)NCC(c2ccco2)N2CCCC2)c1 (configuration not stated) was read as CRFR2-BP ag 1, IDE cell activ 0, HNF4A DNA FP 2 and IDE inh 0.
For CCC(CC)=N/N=C/c1c(O)n(CC)c2cc(C3=NNC(=O)CC3)ccc12 the results were CRFR2-BP ag -3, IDE cell activ -3, TPT1 inhibitor 64*, HNF4A DNA FP 11, IDE inh -3, caTPT1 confirm 44* and RNase T1 counter 56*.
For CCOc1ccc(N2C(=O)S/C(=C\c3ccc(O)c(OCC)c3)C2=O)cc1 the results were CRFR2-BP ag 5, IDE cell activ -4, TPT1 inhibitor 46*, HNF4A DNA FP 15, IDE inh 3, caTPT1 confirm 58* and RNase T1 counter 60*.
`N#CC1=C(N)SC(N)=C(C#N)C1c1ccnc2ccccc12` gave CRFR2-BP ag 19, IDE cell activ -8, TPT1 inhibitor 103*, HNF4A DNA FP 39*, IDE inh 6, caTPT1 confirm 74* and RNase T1 counter 85*.
CCCCN(C)c1c(C)nc2ccc(C(=O)NCCOc3ccc(OC)cc3)cn12 was read as HNF4A DNA FP 0.
Screening O=C1/C(=C\c2cccs2)Sc2ccc3ccccc3c21 returned CRFR2-BP ag 1, IDE cell activ 0, TPT1 inhibitor 80*, HNF4A DNA FP 20, IDE inh -1, caTPT1 confirm 84* and RNase T1 counter 96*.
`NS(=O)(=O)c1ccc(-c2ccc(/C=C3\SC(=S)N(C4CCS(=O)(=O)C4)C3=O)o2)cc1` (configuration not stated) gave CRFR2-BP ag 8, IDE cell activ -58, TPT1 inhibitor 109*, HNF4A DNA FP 130, IDE inh 20*, caTPT1 confirm 154* and RNase T1 counter 142*.
Cc1cccc(N2CCN(S(=O)(=O)c3ccc4c(c3)CCCN4C(=O)C3CCC3)CC2)c1C was read as CRFR2-BP ag -1, IDE cell activ -1, TPT1 inhibitor -3, HNF4A DNA FP 2 and IDE inh -6.
O=c1c([N+](=O)[O-])cccn1Cc1cccc(Br)c1 was read as CRFR2-BP ag -4, IDE cell activ 1 and HNF4A DNA FP 1.
CN1C(=O)CC(c2cn(Cc3ccccc3)c3ccccc23)C1=O (configuration not stated) was read as CRFR2-BP ag 2, IDE cell activ 5, TPT1 inhibitor 26*, HNF4A DNA FP 18, IDE inh 2, caTPT1 confirm 50* and RNase T1 counter 61*.
`CCc1nc2c(OCCC3CCCCC3)cccn2c1N(C=O)Cc1ccccc1` gave HNF4A DNA FP -1.
For CCn1c(O)c(/C=N/N=C/c2ccccc2)c2ccc(C3=NNC(=O)CC3)cc21 the results were CRFR2-BP ag 48, IDE cell activ -2, TPT1 inhibitor 61*, HNF4A DNA FP -10, IDE inh -3, caTPT1 confirm 72* and RNase T1 counter 84*.
For CCCCN1/C(=C/c2ccc3ccccc3[n+]2CC)Sc2ccccc21 the results were CRFR2-BP ag 128* and HNF4A DNA FP 35.
Oc1c(C=Nc2ccccc2)sc2ccccc12 was read as CRFR2-BP ag 10, IDE cell activ -13, TPT1 inhibitor 100*, HNF4A DNA FP 37*, IDE inh -1, caTPT1 confirm 127* and RNase T1 counter 130*.
COc1ccc(N2CCN(C(=O)c3ccc4c(c3)NC(=O)C(CSCc3ccc(C)cc3)N4)CC2)cc1 (configuration not stated) was read as TPT1 inhibitor 92*, IDE inh 2, caTPT1 confirm 22 and RNase T1 counter 34*.
